Shown are actives, neighbours in structure and some others; about 3.9% of the full set was active somewhere.
Rtt109 HAT inh: blocks Candida albicans Rtt109/Vps75 acetyltransferase activity | Q5AAJ8 | purified Rtt109/Vps75, ThioGlo CoA-SH fluorescence, 4 h | inhibition, % at 34.9 µM | 330,000 tested, 0.16% active | AID 540336;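 active = inhibition of at least 50% in every replicate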
PHOSPHO1 block: PHOSPHO1 (human) inhibition; Q8TCT1; recombinant PHOSPHO1, absorbance phosphatase assay; inhibition, % at 13.3 µM; 290,000 tested, 1.1% active; AID 1565; in the data active = inhibition above about 60%
Target sequence (Q8TCT1 whole entry, looked up): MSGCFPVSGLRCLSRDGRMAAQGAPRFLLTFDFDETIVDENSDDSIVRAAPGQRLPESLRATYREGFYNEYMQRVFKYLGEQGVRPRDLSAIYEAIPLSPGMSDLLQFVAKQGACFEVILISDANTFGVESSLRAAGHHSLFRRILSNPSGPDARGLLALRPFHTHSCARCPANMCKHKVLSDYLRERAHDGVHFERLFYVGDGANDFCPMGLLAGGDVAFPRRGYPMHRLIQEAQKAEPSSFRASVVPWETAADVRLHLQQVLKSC
SKKanGAS inh: SKKanGAS growth inhibition. 300,000 tested, 1.3% active. AID 1662. inhibition, % at 7.5 µM. S. pyogenes SKKanGAS, kanamycin growth, BacTiter-Glo, 6 h;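 active = mean replicate score, as percent of positive control median, at least 50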;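 note: strain carries kanamycin resistance gene driven by streptokinase promoter and grows in 40 µg/ml kanamycin; loss of luminescence reflects streptokinase promoter inhibition or plain growth inhibition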
WT yeast gro inh: growth inhibition of WT yeast, mitochondrial fusion screen. mitochondrial fusion phenotypic screen, WT strain. inhibition, % at 10 µM. 190,000 tested, 2.1% active; in the data active = inhibition above about 58%; tested in S. cerevisiae
TPT1 inhibitor: blocks Candida albicans tRNA 2'-phosphotransferase | inhibition, % at 5 µM | 300,000 tested, 0.81% active | recombinant caTPT1, FP RNA substrate dephosphorylation | AID 1962;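 active = inhibition above the mean of all tested compounds plus 3 SD, set per screening campaign, cut at about 24% in these data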
Platelet DG rel: platelet dense granule release activity. inhibition, %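 (compounds screened at 7.5 µM in platelet-rich plasma)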. human platelet-rich plasma, SFLLRN dense granule ATP release, luminescence. 300,000 tested, 0.22% active. AID 1663;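 active = mean replicate score, as percent of positive control, at or above 50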
TPT1 inh confirm: TPT1 (C. albicans) inhibition, confirmation | recombinant caTPT1, fluorescence polarization, RNase T1 coupled | inhibition, % at 5 µM | shares compounds with TPT1 inhibitor | 2,400 tested, 74% active;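 active = inhibition above the primary screen limit, the mean inhibition of all tested compounds plus 3 SD, cut at about 25% in these data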
RNase T1 counter: counter-screen for TPT1 inhibitors: inhibitors of Aspergillus oryzae RNase T1; shares compounds with TPT1 inhibitor; RNase T1 cleavage, fluorescence polarization, 1536-well; inhibition, % at 5 µM; 2,400 tested, 83% active;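 active = inhibition above the solvent-only control well mean plus 3 SD, limit set per screening run, cut at about 23% in these data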;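 note: inhibitors block cleavage so intact labeled substrate keeps polarization high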
Target sequence (P00651 whole entry, looked up): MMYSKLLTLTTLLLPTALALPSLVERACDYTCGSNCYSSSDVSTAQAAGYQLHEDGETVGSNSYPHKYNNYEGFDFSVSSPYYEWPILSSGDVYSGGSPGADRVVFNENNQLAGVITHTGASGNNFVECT
Numbers stand for hits; . = inactive; / = no result given; + = active, no number.

SMILES | Rtt109 HAT inh | PHOSPHO1 block | SKKanGAS inh | WT yeast gro inh | TPT1 inhibitor | Platelet DG rel | TPT1 inh confirm | RNase T1 counter
COc1cc([N+](=O)[O-])cc(/C=N/NC(=O)c2cc(-c3ccccc3)nc3ccccc23)c1O | / | . | 95 | / | 41 | . | 29 | 45
CCCN1C(=O)S/C(=C/c2ccc(N3CCOCC3)o2)C1=O | . | . | . | / | 179.9 | . | 183.4 | 165.7
Cc1nn(-c2ccccc2)c(C)c1C(=O)OC(C)C(=O)NC1CCCCC1C (centres undefined) | . | / | / | / | / | / | / | /
CCN(CC(=O)NCc1ccc(Cl)cc1)C(=O)c1cc(OC)cc(OC)c1 | . | . | . | / | . | . | / | /
CCCN1C(=O)S/C(=C\c2ccc(N3CCOCC3)o2)C1=O | . | . | . | . | + | . | 187.5 | 168.5
CN=C(c1ccc(C)cc1)n1c(=S)nc(-c2ccc(C)cc2)n(C)c1=S | . | . | . | . | . | . | / | /
COc1ccc(-c2noc(CCC(=O)NC3CCCCC3)n2)cc1 | . | . | . | / | . | . | / | /
CC1CCc2c(sc(NC(=O)c3ccco3)c2C(=O)O)C1 (centres undefined) | . | . | . | / | . | . | / | /
OCC(O)C1OC(c2ccccc2)OC(CO)C1O (centres undefined) | . | / | / | / | / | / | / | /
CCc1cc[n+](/C(C(=S)Nc2cccc(C)c2)=C(/[O-])c2ccc(C)c([N+](=O)[O-])c2)cc1 | . | . | . | . | . | . | / | /
O=C(O)c1ccccc1N/N=C/c1c(Sc2nnnn2-c2ccccc2)nc2ccccn2c1=O | . | . | . | / | 67.7 | . | . | 31.0
COc1ccc(OC)c(S(=O)(=O)NCC(c2ccco2)S(=O)(=O)c2ccccc2)c1 (centres undefined) | . | / | . | / | . | . | / | /
CCS(=O)(=O)c1nn2c(N)c(/C=C3/C=CC(=O)C(OC)=C3)c(=O)nc2s1 | . | . | . | . | 35 | . | 86 | 92
Cc1ccc(NS(=O)(=O)c2cc([N+](=O)[O-])ccc2N/N=C/c2sc(N3CCOCC3)nc2-c2ccccc2)c(C)c1 | . | . | . | / | 56 | . | 55 | 73
COc1cc2ccccc2cc1C(=O)Nc1sc2c(c1C(N)=O)CCN(C(C)C)C2 | . | . | . | / | 82 | . | 54 | 62
CCn1ccnc1CN1CCCC(CO)(Cc2cccc(OC)c2)C1 (centres undefined) | . | . | . | . | . | . | / | /
CCc1ccc(-c2cc(C)no2)cc1S(=O)(=O)NC(C)Cc1ccco1 (centres undefined) | . | . | . | / | . | . | / | /
O=C(O)CC(Cc1ccccc1)c1ccc2c(c1)OCO2 (centres undefined) | . | . | . | . | . | . | / | /
CC(=O)c1sc(N/N=C\c2ccc(Br)cc2)nc1C | . | . | . | 60 | 71 | . | 82 | 88
COc1ccc2nc(C)cc(NCc3ccc(F)cc3)c2c1 | . | . | . | / | 69 | . | 82 | 85
CCCCn1c(N)c(N(CC(C)C)C(=O)COC(=O)Cc2cccc(OC)c2)c(=O)[nH]c1=O | . | / | . | / | . | . | / | /
COC1=C/C(=C/c2c(N)n3c(nc2=O)sc2cc(S(C)(=O)=O)ccc23)C=CC1=O | . | . | . | / | 54 | . | 147 | 143
Cc1ccc(C)c(NC(=O)CN(C)C(=O)c2ccc(S(=O)(=O)N3CCCCCC3)cc2)c1 | . | / | / | / | / | / | / | /
COc1cccc(C2CC(=O)N3CN(c4ccccc4F)CSC3=C2C#N)c1 (centres undefined) | . | . | . | . | . | . | / | /
CCOC(=O)C1C(=O)C=C(/C=C/c2ccc(N(C)C)cc2)CC1c1ccccc1 (centres undefined) | . | . | . | . | 89 | . | 77 | 80
SMILES | Rtt109 HAT inh | PHOSPHO1 block | SKKanGAS inh | WT yeast gro inh | TPT1 inhibitor | Platelet DG rel | TPT1 inh confirm | RNase T1 counter
CCOC(=O)C(=O)Cc1cccnn1 | . | / | / | / | / | / | / | /
Cc1cc(N2C(=O)C(O)=C(C(=O)c3cc4ccccc4o3)C2c2ccc([N+](=O)[O-])cc2)no1 (centres undefined) | . | . | . | / | . | . | / | /
COc1ccccc1NC(=O)Cn1ccn(-c2cccc3ccccc23)c(=O)c1=O | . | / | . | / | . | . | / | /
CCN(CC)C(=O)[C@H]1CC(CC(=O)NCc2ccco2)C(=O)N2CCc3c([nH]c4ccc(OC)cc34)[C@]12C (some centres undefined) | . | / | / | / | / | / | / | /
Cc1cc(N2CCOCC2)ccc1/C=C1\SC(=O)N(C(C)C)C1=O | . | . | . | . | 37 | . | 52 | 64
COc1cc(/C=C2\SC(=S)N(NC(=O)c3ccccc3O)C2=O)ccc1O | . | . | . | / | 31 | . | 34 | 47
CC1CN(C(=O)/C=C/c2ccc(SC(F)F)cc2)CC(C)O1 (centres undefined) | . | . | . | / | . | . | / | /
